Here are results for 17 compounds from PubChem BioAssay (NCATS).

Records with an inconclusive call do not appear. Values without a mark were called inactive. Calls of active or inactive are those of the source. The call rests on the fitted dose curve; in most records, active means well fitted cell-killing curve with a large enough effect; inconclusive means small, poorly fitted or top-dose-only effect, or effect the other way; inactive means no such curve, though single readings can be large or run the other way.

Broadly, the viability is a read-out of living cells in per cent, often relative to untreated cells.

Assay [1] is described as follows: Quantitative High-Throughput drug screen in 47 multiple myeloma cell lines against the NCATS MIPE library collection: MM1S_ATCC cell viability assay (AID 1918980). Further: nearly all actives have a fitted effect of over 45% in size. Summed up: (§1)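 ATP-based luminescence (CellTiter-Glo, 5 min RT incubation) quantified surviving cells following two days' treatment with MIPE 4.0 agents at 37 °C, 5% CO2.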
Assay [2] in a line: Quantitative High-Throughput drug screen in 47 multiple myeloma cell lines against the NCATS MIPE library collection: MM1R_ATCC cell viability assay (AID 1918981). Further: nearly all actives have a fitted effect of over 35% in size. The procedure, abridged:
as §1

Assay [3] in a line: Quantitative High-Throughput drug screen in 47 multiple myeloma cell lines against the NCATS MIPE library collection: LP1_DSMZ cell viability assay (AID 1918982). Further: nearly all actives have a fitted effect of over 35% in size. The procedure, abridged: as §1
The nature of assay [4]: Quantitative High-Throughput drug screen in 47 multiple myeloma cell lines against the NCATS MIPE library collection: L363_DSMZ cell viability assay (AID 1918984). Further: nearly all actives have a fitted effect of over 40% in size. The procedure, abridged:
as §1

The nature of assay [5]: Quantitative High-Throughput drug screen in 47 multiple myeloma cell lines against the NCATS MIPE library collection: KMS34_JCRB cell viability assay (AID 1918985). Further: nearly all actives have a fitted effect of over 40% in size. Summed up: as §1
Assay [6] in a line: Quantitative High-Throughput drug screen in 47 multiple myeloma cell lines against the NCATS MIPE library collection: OCIMY7_PLB cell viability assay (AID 1918987). Further: nearly all actives have a fitted effect of over 65% in size. To be noted: OCI-MY7 myeloma viability, CellTiter-Glo ATP, 48 h; viability (% of DMSO): at 45.8 µM (top of the series). The procedure, abridged: as §1
Assay [7] is described as follows: Quantitative High-Throughput drug screen in 47 multiple myeloma cell lines against the NCATS MIPE library collection: OPM1_PLB cell viability assay (AID 1918989). Further: nearly all actives have a fitted effect of over 40% in size. The procedure, abridged:
as §1

The nature of assay [8]: Quantitative High-Throughput drug screen in 47 multiple myeloma cell lines against the NCATS MIPE library collection: SKMM1_PLB cell viability assay (AID 1919863). Further: nearly all actives have a fitted effect of over 35% in size. To be noted: SKMM1 myeloma viability, CellTiter-Glo ATP, 48 h; viability: active compounds read low. The procedure, abridged: as §1
Assay [9] in a line: Quantitative High-Throughput drug screen in 47 multiple myeloma cell lines against the NCATS MIPE library collection: KMS28PE_JCRB cell viability assay (AID 1918983). Further: nearly all actives have a fitted effect of over 35% in size. Summed up:
as §1

Assay [10] in a line: Quantitative High-Throughput drug screen in 47 multiple myeloma cell lines against the NCATS MIPE library collection: OCIMY5_PLB cell viability assay (AID 1918988). Further: nearly all actives have a fitted effect of over 65% in size. The procedure, abridged: as §1
Potency means the concentration at half of the fitted maximal effect.

As for `O=C1NC(=O)[C@@H](c2cn3c4c(cccc24)CCC3)[C@H]1c1c[nH]c2ccccc12`, the Potency in assay [1] is 18.7 µM (active); in assay [2], 14.8 µM (active); in assay [3], 1.05 µM (active); in assay [4], 0.118 µM (active); in assay [5], 0.418 µM (active); in assay [6], 0.0372 µM (active). Also, the Potency in assay [7] is 2.09 µM (active); in assay [8], 0.132 µM (active).

In the case of `CCOC(=O)N1CCN([N+]([O-])=NOc2ccc([N+](=O)[O-])cc2C#N)CC1`, the Potency in assay [1] is 1.32 µM (active); in assay [2], 1.32 µM (active); in [3] it was 2.64 µM (active); in assay [4] it was 0.59 µM (active); in [5], 0.526 µM (active); in assay [6], 0.59 µM (active). In assay [7], the Potency was 0.418 µM (active).

Regarding `C#CCC(Cc1cnc2nc(N)nc(N)c2n1)c1ccc(C(=O)N[C@@H](CCC(=O)O)C(=O)O)cc1` (some centres not stated), the Potency in [1] was 0.0187 µM (active); in [2] it was 0.0118 µM (active); in [3] it was 0.0418 µM (active); in [5], 0.209 µM (active); in [7], 0.166 µM (active). Also, the Potency result in assay [9] and in [10] was “inactive” each time. For the same compound, the viability in [8] is 117%.

With `COC(=O)C=CC(=O)OC`, the Potency was 1.66 µM (active) in [1]; 23.5 µM (active) in assay [2]; 1.32 µM (active) in [6]; 11.8 µM (active) in assay [10]; 20.9 µM (active) in [7]. Further, the Potency entry in assay [3] and in assay [9] was “inactive” each time. Further, the viability in assay [8] is 144%.

On to `COc1ccc2cc([S+]([O-])Cc3ncc(C)c(OC)c3C)nc2c1`, for which the Potency entry in [1], in assay [2], in assay [3], in assay [9], in assay [5] and in assay [10] was “inactive” each time. The viability in assay [8] is 122%.

As for `N[C@H]1CN(c2c(F)cc3c(=O)c(C(=O)O)cn(C4C[C@@H]4F)c3c2Cl)CC12CC2` (some centres not stated), the Potency result in [1], in [2], in assay [3], in assay [4], in [6] and in assay [7] was “inactive” in each case. Besides, the Potency in [10] is 20.9 µM (active).

Turning to `NC(=O)c1ncn([C@@H]2O[C@H](CO)[C@@H](O)[C@@H]2O)c1N`, the Potency result in assay [1], in assay [2], in [3], in assay [5] and in assay [7] was “inactive” throughout. In addition, the viability in [8] was 159%.

As for `Cc1noc(-c2ccc(CSCCC(=O)O)cc2)c1NC(=O)OC(C)c1ccccc1Cl` (configuration not stated), the Potency result in [1], in [2], in assay [3], in [5] and in assay [7] was “inactive” in each case. In addition, the viability in [8] was 124%.

On to `COc1cc2c(Nc3ccc(Cl)c(Cl)c3F)ncnc2cc1OCC1C[C@@H]2CN(C)C[C@H]2C1`, for which the Potency in assay [1] was 16.6 µM (active); in assay [2], 16.6 µM (active); in [3], 18.7 µM (active); in [4], 1.66 µM (active); in [6], 0.209 µM (active); in assay [10], 1.87 µM (active). Besides, the Potency in assay [7] is 3.32 µM (active); in assay [8], 5.9 µM (active).

As to `CCOC(=O)C=C[C@H](C[C@@H]1CCNC1=O)NC(=O)[C@@H](CC(=O)[C@@H](NC(=O)c1cc(C)on1)C(C)C)Cc1ccc(F)cc1`, the Potency entry in [1], in assay [2], in assay [3], in [9], in [5] and in assay [10] was “inactive” each time. The viability in [8] is 138%.

In the case of `CC(C)(N)c1ccc(-c2nc3ccccc3nc2-c2ccccc2)cc1`, the Potency in assay [1] was 18.7 µM (active); in assay [2], 26.4 µM (active); in assay [3], 18.7 µM (active); in assay [4], 3.32 µM (active); in assay [6], 7.43 µM (active); in assay [10], 23.5 µM (active). Further, the Potency in assay [7] was 5.9 µM (active).

Regarding `COc1ccc(CCC(=O)c2c(O)cc(O[C@@H]3O[C@H](CO)[C@@H](O)[C@H](O)[C@@H]3O[C@@H]3O[C@@H](C)[C@H](O)[C@@H](O)[C@@H]3O)cc2O)cc1O`, the Potency in assay [1] was 9.35 µM (active); in [6], 10.5 µM (active). Moreover, the Potency result in assay [2], in assay [3], in assay [5] and in assay [7] was “inactive” throughout. The viability in assay [8] is 101%.

For `CC(C)n1cnc2c(NCCc3ccc(O)cc3)nc(-c3csc4ccccc34)nc21`, the Potency is 0.743 µM (active) in assay [1]; 7.43 µM (active) in assay [2]; 16.6 µM (active) in [3]; 20.9 µM (active) in assay [5]; 7.43 µM (active) in assay [6]; 1.66 µM (active) in [10]. Also, the Potency is 23.5 µM (active) in [7] and 20.9 µM (active) in assay [8].

Consider `C=CC1=C(C(=O)O)N2C(=O)[C@@H](NC(=O)C(=NO)c3csc(N)n3)[C@H]2SC1`, for which the Potency result in assay [1], in [2], in assay [3], in assay [5], in [10] and in [7] was “inactive” each time.

In the case of `O=C1c2cccc(O)c2C(=O)c2c(O)cc(CO)cc21`, the Potency result in assay [1], in assay [2] and in assay [6] was “inactive” in each case. In addition, the Potency in assay [3] is 16.6 µM (active); in assay [9], 5.9 µM (active).

`COc1ccc(S(=O)(=O)Nc2cc(-c3c(O)ccc4ccccc34)c(O)c3ccccc23)cc1`: the Potency is 2.35 µM (active) in assay [1]; 23.5 µM (active) in assay [2]; 16.6 µM (active) in assay [3]; 2.64 µM (active) in assay [4]; 10.5 µM (active) in [5]; 2.64 µM (active) in assay [6]. Further, the figures for the Potency in assay [10], in assay [7] and in assay [8] were 20.9 µM (active), 9.35 µM (active) and 20.9 µM (active), respectively.

With `NC(=O)c1cccc(-c2cccc(OC(=O)NC3CCCCC3)c2)c1`, the Potency result in [1], in [2], in [3], in assay [9], in assay [6] and in assay [7] was “inactive” each time. In addition, in assay [10], the Potency was 29.6 µM (active). Also, the viability in [8] was 110%.
